# Target: LRRC15
# Experiment: pooled miR-30 sensor sort-seq; sequence = guide strand
# Details: shRNA
# Also: reference of the scale not given here.
row,Sequence,sensor-assay potency score (higher = more potent)
1,TTGCTGAAGACATTGTCGGGTA,0.015
2,TTGAGGTTGCTGCACTGGGAGA,-1.66
3,TCTTGCAGCAGCAACAGCCGAC,-0.387
4,TTGTTGGACAGGTAGAGTCTCT,-0.632
5,TTCTTCTCAATCCTCAGGGCGA,-1.09
6,TTGAGTTCAGTGATGTGCGTGT,0.975
7,TTGAGCAGGAGCCAGTTGCGGA,-0.932
8,TAGTCAGATCAGTGTAGTCTTC,-1.03
9,TAACCTAGGCTGGTTGAGCAGG,-0.94
10,TTGGACAGGTAGAGTCTCTGGA,0.0615
11,AACAGCAACGTTGACATTGATG,-1.31

# Target: LRRC19
# Experiment: as above
# Details: shRNA
row,Sequence,sensor-assay potency score (higher = more potent)
1,TATGTCTGTAGAACTCTTGTGT,0.236
2,TATGTAACTGTCAACTACCGAG,-0.747
3,TTGATTATGAGGACTCAGCAAA,-0.795
4,TAACTGTCAACTACCGAGGAGT,-0.999
5,TTTGATATTGTAGCTCTGCAGG,-1.09
6,TTCTGCTTCATGCTCTTCCAGG,-0.767
7,TATAGTAACATCTTTCTTGATA,-0.839
8,TAAACTGTAGTGATCCTGCATT,-0.636
9,TTCATGAATAATTTAGACCTTT,-0.134
10,TTACTGTATTTGAACCTGCTTG,-0.499
11,TTATGTAAGATAGTAACCTTGT,0.182
